# Laboratory results reported in the supplement of paper PMC3334620.
# In all, about 33,000 sequences were measured (“E-score (-0.5 to 0.5)”: median about -0.015, highest 2% from about 0.3 on). This excerpt belongs to a sample that is enriched for the highest values.
# Molecular target: T1, Abf1 (UniProt P14164)
# T1 sequence: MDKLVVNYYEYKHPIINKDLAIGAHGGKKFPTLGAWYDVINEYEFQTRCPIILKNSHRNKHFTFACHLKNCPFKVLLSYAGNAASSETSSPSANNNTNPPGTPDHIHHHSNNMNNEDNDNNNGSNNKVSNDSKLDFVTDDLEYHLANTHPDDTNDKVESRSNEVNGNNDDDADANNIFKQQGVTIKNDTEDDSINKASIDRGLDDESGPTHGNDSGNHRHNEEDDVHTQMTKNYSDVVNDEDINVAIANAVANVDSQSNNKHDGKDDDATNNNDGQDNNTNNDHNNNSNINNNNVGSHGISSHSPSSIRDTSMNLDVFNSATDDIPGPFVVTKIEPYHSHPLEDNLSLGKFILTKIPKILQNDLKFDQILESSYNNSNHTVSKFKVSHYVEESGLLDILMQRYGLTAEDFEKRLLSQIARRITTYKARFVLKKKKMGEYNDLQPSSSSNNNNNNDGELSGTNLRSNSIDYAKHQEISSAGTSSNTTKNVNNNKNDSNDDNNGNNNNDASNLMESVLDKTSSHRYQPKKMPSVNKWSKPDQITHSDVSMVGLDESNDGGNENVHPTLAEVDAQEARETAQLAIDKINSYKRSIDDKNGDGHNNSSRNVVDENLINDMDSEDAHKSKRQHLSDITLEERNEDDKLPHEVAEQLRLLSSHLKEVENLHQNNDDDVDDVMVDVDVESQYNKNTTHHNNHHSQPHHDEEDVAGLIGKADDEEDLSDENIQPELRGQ
# Test: PBM E-score (8-mer binding enrichment) (E-score (-0.5 to 0.5)); higher = stronger / more preferred TF binding
# Conditions: protein concentration: 200 nM; construct: GST-full length
# Experimental: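 Universal 'all 10-mer' protein binding microarrays (Agilent AMADID 015681) probed with GST-tagged S. cerevisiae TFs (full-length or DBD) made by in vitro transcription/translation (PURExpress), about 100-200 nM. Bound TF was detected with fluorescent anti-GST. Each ungapped 8-mer (which stands for itself and its reverse complement) is scored by the PBM enrichment score (E-score), a modified Wilcoxon-Mann-Whitney statistic from -0.5 to +0.5, computed with the Universal PBM Analysis Suite. Scale: above 0.35 generally sequence-specific binding.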
row,Sequence,PBM E-score
1,CGACGAGA,0.13
2,CATTGCCG,0.0936
3,CCCGCTAG,-0.157
4,ACAGACGA,0.236
5,AAAGAAGG,-0.118
6,CAGGCTGA,-0.188
7,CGTTATAA,0.149
8,AGGTCACG,0.235
9,GCGTACCA,-0.0406
10,GACTGCGA,-0.206
11,TACAGGGA,-0.19
12,CTGTGCAA,0.0274
13,AGCGTCAA,-0.00287
14,GCAATGAC,0.245
15,GCAGTGAC,0.15
16,ATCACTTC,0.376
17,ATCACTGC,0.32
18,CACCTCGC,-0.0945
19,CACGACGG,0.356
20,CGATAAAA,0.285
21,CGTTACAC,0.298
22,AAGACAAT,0.138
23,GTACTGCA,-0.101
24,AAATGACG,0.187
25,TCGTATAA,0.4

row,Sequence,PBM E-score
1,GTAAGTGA,0.208
2,TGTACAAA,0.0674
3,GAACAGTC,-0.0496
4,CGATAACA,0.106
5,AATTATCG,0.178
6,CATTATCC,0.262
7,TAGTATAA,0.269
8,CATCCGAC,0.151
9,CGGAGACG,0.0614
10,GACCTGGC,-0.0415
11,CATCACAA,0.0688
12,ACCTTTAC,-0.0849
13,CAGACCTC,0.00051
14,AGGTACCT,-0.101
15,AGAGACCC,-0.221
16,GTTGAGAA,0.098
17,AGAGAAGA,0.0299
18,CGTACTCC,0.203
19,CTGATAAC,0.167
20,AGTACCGG,-0.202
21,CCGAGGTC,-0.0891
22,ATGATGCG,0.104
23,CCTACGTA,-0.0223
24,ATCATTAA,0.307
25,CAAACGGG,-0.0186

row,Sequence,PBM E-score
1,ACTCGTAG,0.16
2,GCACAGCC,-0.204
3,ACTTACCT,-0.165
4,CGACGTAA,0.123
5,CAGAGTAG,-0.205
6,CGTGATCC,-0.0112
7,CACTTTGC,0.137
8,ACGCCGTC,0.282
9,GAAATCAC,0.322
10,GAATATCC,0.0475
11,CAATATTG,0.0635
12,ATGACAAC,0.343
13,ATTCACGA,0.235
14,TCGCGGAA,0.0001
15,CATGGCGG,-0.0941
16,GAGATCAA,0.109
17,TAATTGGA,0.141
18,AAAAATCC,-0.0226
19,CGACTATA,0.129
20,TACACGGA,0.329
21,CTATCATC,0.151
22,ATATGTCA,0.289
23,AAATGATT,0.275
24,ACACCGTA,0.0493
25,AGCCCACA,-0.0569

row,Sequence,PBM E-score
1,AATAACGG,0.126
2,CTTTGCAC,0.209
3,CCATTCGG,-0.0195
4,GCCACGAA,0.0988
5,ATGTACGA,0.444
6,ATTGTCAA,-0.0577
7,GCGACTAC,-0.134
8,CAAATGAA,-0.155
9,ACGTTGGA,0.142
10,GAGAGTGC,-0.192
11,AAATGGAC,0.0432
12,CGATATCG,0.372
13,GCGAACTA,-0.0767
14,CTGATTTA,0.0199
15,GGGGACGA,0.135
16,CACCGTAC,0.385
17,AGCGTCAC,-0.00719
18,ATGTGATA,0.291
19,AATGTCAG,-0.169
20,GCCGTAGA,0.371
21,CGTGTCAG,0.27
22,CTTAGTGA,0.305
23,AGTGACAG,0.292
24,AGCATCAT,0.0136
25,AGTTAACT,-0.0757

row,Sequence,PBM E-score
1,CGCATCAC,0.263
2,CGATGACC,0.206
3,ATCACGGC,0.35
4,GGAGTGAA,-0.0623
5,TGATATAA,0.281
6,CGCACGAC,0.242
7,AGTTGAGG,-0.116
8,ATCACTGA,0.205
9,AGACGAAA,0.296
10,TCATCAGA,0.094
11,AATTTCGC,-0.0531
12,ACCCTCGA,-0.17
13,CCCCAACG,-0.0545
14,GGCTGCGA,-0.0617
15,ATACGGCA,0.376
16,ACATGACA,0.256
17,CCTTATCA,0.236
18,CGACGAAG,0.357
19,CGTACAGC,-0.0515
20,CAGCTTGA,-0.141
21,CGCGTACG,0.271
22,CATCGTAC,0.382
23,AGAGTGAG,0.0964
24,AGTGACTG,0.175
25,AAATCACG,0.284

row,Sequence,PBM E-score
1,CGTACATC,0.134
2,CCGCAGTC,-0.165
3,GAAGTGAC,0.411
4,CGTAGAAC,0.118
5,CTCGCATA,-0.0654
6,GCGACGAC,0.098
7,GATACGAA,0.309
8,AGATCACC,0.311
9,CGGATATA,0.185
10,ATTGACGA,0.377
11,AACATCAC,0.283
12,ACAGTTTA,-0.0111
13,GAAGTGAA,0.064
14,GAGTGAAC,-0.115
15,GTGTACGA,0.337
16,TGATATCA,0.34
17,CTGACAGA,0.0348
18,ATGATAAG,0.291
19,GATGATAC,0.297
20,CTACGTAC,0.297
21,CCGTACAC,0.3
22,TCATACGA,0.328
23,GCCGTAAC,0.211
24,CACGACCG,-0.0182
25,ATCGTAGA,0.28

row,Sequence,PBM E-score
1,CTGATCAC,0.294
2,AAATAATT,0.212
3,AGACACGA,0.083
4,CGTACACC,-0.0081
5,ACACGACA,0.368
6,GCACCCAA,-0.239
7,ACACGAAA,0.288
8,TATGCGGA,0.0153
9,CATTCGTC,0.222
10,AAGGCGGC,-0.00603
11,CTAAGTGA,0.327
12,CGTACTAC,0.274
13,TTCGGAAA,-0.148
14,AGTTCGTA,0.264
15,AAGCCACG,0.124
16,TGATCACA,0.292
17,GCGAAAGC,-0.15
18,ACGTCACT,0.39
19,CCTTACAC,-0.0587
20,AACGGCAT,0.226
21,GAATGAGA,0.0436
22,ATATATCC,0.171
23,AGGCGGTC,-0.166
24,CGATATGA,0.161
25,GATGATCC,0.0853

row,Sequence,PBM E-score
1,AATAAATG,0.149
2,CCTTTTAA,0.0637
3,CGTCGTGA,0.351
4,AACACTAC,-0.0369
5,CGACGGTC,0.173
6,AATCGTAG,0.197
7,AATGATCT,0.324
8,CGTACGAA,0.447
9,CCGTACTA,0.338
10,CGACGTGA,0.297
11,GTATAATA,0.299
12,GGTCGTGA,0.195
13,ACGACGAG,0.156
14,CCTTGGTC,-0.302
15,GCGAGGAA,-0.0784
16,ACTCGTCT,0.0807
17,ATATCACG,0.401
18,GTCACTAA,0.393
19,GCATACGA,0.0403
20,GCGATAAA,0.241
21,AGGCCCTA,-0.113
22,TAGAAGCA,-0.0239
23,AACCGATT,0.0401
24,CATCGTCG,0.231
25,CACCACGA,0.202

row,Sequence,PBM E-score
1,ATACGGAC,0.142
2,AATCACCC,0.195
3,CTCGTGAC,0.344
4,TAGTGAAA,-0.0802
5,TAGGCCGA,-0.106
6,GCTCCTGA,-0.23
7,ATAATCCG,-0.0846
8,CAACGAAA,0.23
9,CCGTTTTA,0.203
10,GCCAGCAC,-0.0263
11,ATGACAGG,-0.0297
12,TATGACAA,0.27
13,AACGGTGA,0.135
14,GTGACAAA,0.412
15,GAATGTCA,0.278
16,GCGGACGA,0.276
17,ATAAGGAT,-0.00817
18,CGGTATCA,0.204
19,AATGAACT,-0.177
